Screening data (PubChem)
Only some compounds are listed: those with a hit (about 18% of all), similar ones and a draw of the others.
DT40 TDP1 no CPT = qHTS for Inhibitors of human tyrosyl-DNA phosphodiesterase 1 (TDP1): qHTS in cells in absence of CPT. DT40 Tdp1-/- hTDP1 cells, no CPT, ATP luminescence, 48 h. hit rate 15% among 420,000. Potency, µM (top dose mostly 46.2 µM), hits mostly inhibitors; further: nearly all actives have a fitted effect of over 55% in size
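Compound effects on proliferation are scored in DT40 Tdp1-/-;hTDP1 cells in the absence of CPT. ATP levels (CellTiter-Glo luminescence) are recorded after a ≥48 hr, 37 °C incubation.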
Gal4-VP16 FLuc = VP16 counterscreen qHTS for inhibitors of ROR gamma transcriptional activity; Drosophila S2 Gal4-VP16 UAS-luciferase, luminescence, 20 h; Potency, µM (series often up to 53.6 µM), actives largely listed as inhibitors; hit rate 3.5% among 310,000; AID 2546, 2010;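 further: Gal4-VP16 expression switched on by copper sulfate through the metallothionein promoter; nearly all actives have a fitted effect of over 50% in size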
IL-1B inflam inh = qHTS for Inhibitors of Inflammasome Signaling: IL-1-beta AlphaLISA Primary Screen; activity change, % at 57.5 µM; hit rate 4.7% among 360,000; THP-1 LPS/ATP IL-1B secretion, AlphaLISA, 16 h; hits give low values; in the data active means activity change below about -50%; inconclusive means mostly about -30% to -49%
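Secreted IL-1B measured by AlphaLISA bead assay after 16 h compound exposure of THP-1 cells; compounds (final up to 57.5 uM) added 1 h before LPS (250 ng/mL) and ATP (1.25 mM) stimulation; lower signal means less secretion.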
RORgamma inh = qHTS for inhibitors of ROR gamma transcriptional activity | Nuclear receptor ROR-gamma (Mus musculus), P51450 | Drosophila S2 Gal4-RORgamma UAS-luciferase reporter, 20 h | Potency, µM (top dose mostly 53.6 µM), hits mostly inhibitors | hit rate 5.4% among 310,000 | AID 2551, 2010; further: nearly all actives have a fitted effect of over 60% in size
Target sequence (P51450 whole entry, looked up, the tested form may be a part): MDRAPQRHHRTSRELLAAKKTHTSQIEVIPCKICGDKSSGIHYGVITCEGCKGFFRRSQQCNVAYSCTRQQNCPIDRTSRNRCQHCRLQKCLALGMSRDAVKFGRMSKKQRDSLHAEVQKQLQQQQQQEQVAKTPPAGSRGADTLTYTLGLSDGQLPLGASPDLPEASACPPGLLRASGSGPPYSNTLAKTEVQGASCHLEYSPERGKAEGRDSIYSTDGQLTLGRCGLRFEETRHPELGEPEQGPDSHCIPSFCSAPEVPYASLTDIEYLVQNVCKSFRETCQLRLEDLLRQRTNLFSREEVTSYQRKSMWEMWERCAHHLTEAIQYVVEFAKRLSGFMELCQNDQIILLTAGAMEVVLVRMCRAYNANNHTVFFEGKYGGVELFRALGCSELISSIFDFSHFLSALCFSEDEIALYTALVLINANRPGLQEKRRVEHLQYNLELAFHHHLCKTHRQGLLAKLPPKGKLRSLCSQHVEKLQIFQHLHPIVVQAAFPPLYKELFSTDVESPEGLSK
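Using a luciferase readout, inhibitors were identified by reduced reporter activity in Drosophila cells coexpressing a copper-inducible Gal4–ROR gamma fusion and UAS-driven Photinus luciferase, incubated 20 hr after 700 uM copper sulfate.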
LDHA inh = qHTS assay for inhibitors of human lactate dehydrogenase; L-lactate dehydrogenase A chain (Homo sapiens), P00338; purified LDHA, NADH/diaphorase-resazurin fluorescence; hits give low values; activity change, % (values are at about 110 or 230 µM); hit rate 0.15% among 480,000; AID 1347041, 2019; in the data active means activity change below about -30%; inconclusive means mostly about -25% to -30%
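Resorufin fluorescence (ex540/em590), read at 0 and 20 min after diaphorase/resazurin addition, reports the NADH left after a 5 min room-temperature reaction of 2 nM human LDH5 with 0.06 mM NADH and 0.2 mM pyruvate.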
TDP1 cell CPT = qHTS for Inhibitors of human tyrosyl-DNA phosphodiesterase 1 (TDP1): qHTS in cells in presence of CPT; Potency, µM (highest dose often 46.2 µM), hits mostly inhibitors; hit rate 12% among 420,000; chicken DT40 Tdp1-/-;hTDP1 cells + 20 nM CPT, ATP luminescence, 48 h; AID 686979, 2013; further: nearly all actives have a fitted effect of over 55% in size
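Cell growth measured by CellTiter-Glo luminescence after a minimum 48 h, 37 C compound exposure with 20 nM CPT in Tdp1-knockout DT40 cells stably expressing hTDP1, seeded 400/well; qHTS titration format.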
Of the large screens only hits and unclear results are named; the others gave an inactive call. Unless noted, the call rests on the fitted dose curve; in most records, active means well fitted curve in the direction sought with a large enough effect; inconclusive means small, poorly fitted or top-dose-only effect, or another doubt; inactive means no such curve, though single readings can be large; an effect the other way counts as inactive or inconclusive.

COc1ccc(-c2cn3ccccc3n2)cc1[N+](=O)[O-]	RORgamma inh inconclusive
Fc1cccc(Cl)c1Cn1c(CN2CCOCC2)nc2ccccc21	none (no result: DT40 TDP1 no CPT, Gal4-VP16 FLuc, IL-1B inflam inh, RORgamma inh, TDP1 cell CPT)
O=C1c2ccccc2C(O)N1c1cccnc1 (stereo not drawn)	none
O=C(NCCCN1CCCC1=O)c1cc2cc(Cl)ccc2[nH]1	none (no result: DT40 TDP1 no CPT, Gal4-VP16 FLuc, IL-1B inflam inh, RORgamma inh, TDP1 cell CPT)
COc1ccc(-c2c[n+](CC(=O)c3ccccc3)c3n2CCCCC3)cc1	DT40 TDP1 no CPT 4.11µM, IL-1B inflam inh inconclusive, TDP1 cell CPT 7.31µM
Cc1ccc(NC(=O)C2=COCCO2)cc1Cl	none (no result: DT40 TDP1 no CPT, Gal4-VP16 FLuc, IL-1B inflam inh, RORgamma inh, TDP1 cell CPT)
CCOC(=O)c1cnc(SC)nc1Oc1cccc(NS(=O)(=O)c2ccc(C)cc2)c1	DT40 TDP1 no CPT 16.4µM, TDP1 cell CPT inconclusive
Cc1nn2c(NCC(C)C)c3c(nc2c1-c1ccccc1)CCC3	DT40 TDP1 no CPT inconclusive, RORgamma inh inconclusive
CC(C)(C)C(=O)N1NC(=Nc2ccccc2)SC1(C)C	DT40 TDP1 no CPT 21µM (no result: IL-1B inflam inh)
CCCCOC(=O)c1ccc(NC(=S)NC(=O)c2c(Cl)cnn2C)cc1	DT40 TDP1 no CPT 16µM, Gal4-VP16 FLuc inconclusive, RORgamma inh 14µM, TDP1 cell CPT 23µM
N#Cc1ccc(-c2ccc(OCC(=O)NCCc3ccccc3)cc2)cc1	DT40 TDP1 no CPT 11.6µM, Gal4-VP16 FLuc inconclusive, TDP1 cell CPT inconclusive
OCCCn1c(-c2ccccc2)csc1=Nc1ccccc1	DT40 TDP1 no CPT 16.4µM, RORgamma inh inconclusive, TDP1 cell CPT 23.1µM
CC(=O)Nc1ccc(NC(=O)CC2C(=O)Nc3nc(-c4ccccc4)nn32)cc1 (stereo not drawn)	none (no result: DT40 TDP1 no CPT, Gal4-VP16 FLuc, IL-1B inflam inh, RORgamma inh, TDP1 cell CPT)
Brc1ccc(OCCCCCN2CCOCC2)cc1	IL-1B inflam inh -59
CCN(CC)C(=O)c1cccc(NC(=O)Cc2nc(-c3ccccc3)oc2C)c1	none (no result: DT40 TDP1 no CPT, Gal4-VP16 FLuc, IL-1B inflam inh, RORgamma inh, TDP1 cell CPT)
COc1cc2c(cc1/C=C(/C#N)c1ccccn1)OC(C)C2 (stereo not drawn)	none (no result: DT40 TDP1 no CPT, Gal4-VP16 FLuc, IL-1B inflam inh, RORgamma inh, TDP1 cell CPT)
O=C(CCc1nc(Cc2ccccc2)no1)N1CCSCC1	none (no result: DT40 TDP1 no CPT, Gal4-VP16 FLuc, IL-1B inflam inh, RORgamma inh, TDP1 cell CPT)
O=C(c1ccco1)N1CCN(c2ncnc3c(-c4ccccc4)nsc23)CC1	DT40 TDP1 no CPT 21µM, RORgamma inh inconclusive, TDP1 cell CPT 18µM
Cc1ccccc1NC(=O)C(NS(=O)(=O)c1ccc2c(c1)c(=O)n(C)c(=O)n2C)c1ccccc1 (stereo not drawn)	DT40 TDP1 no CPT 16µM, TDP1 cell CPT inconclusive
COCCn1c(SCC(=O)N(C(C)C)C(C)C)nnc1-c1cc2ccccc2cc1O	DT40 TDP1 no CPT 21µM, TDP1 cell CPT inconclusive
CCc1c(C)sc(NC(=O)/C=C/c2c(Cl)cccc2Cl)c1C#N	none (no result: DT40 TDP1 no CPT, Gal4-VP16 FLuc, IL-1B inflam inh, RORgamma inh, TDP1 cell CPT)
CCOC(=O)C(NC(=O)c1cc(C)cc(C)c1)C(=O)OCC	none (no result: DT40 TDP1 no CPT, Gal4-VP16 FLuc, IL-1B inflam inh, RORgamma inh, TDP1 cell CPT)
Cc1nc(N2CCOCC2)c2c(C(=O)Nc3cccc(C(F)(F)F)c3)c(C)oc2n1	none (no result: Gal4-VP16 FLuc, IL-1B inflam inh, RORgamma inh)
CCC(C)NCCOCCOc1cc(C)c(Cl)c(C)c1 (stereo not drawn)	DT40 TDP1 no CPT 14.6µM, IL-1B inflam inh inconclusive, TDP1 cell CPT 25.9µM
COc1cccc(CN(C)C(=O)c2cc(COc3c(F)cccc3F)on2)c1	none
COC(=O)c1c(NC(=O)COC(=O)c2ccccc2O)sc2c1CCCCC2	none
COc1ccc(NC2=C(NCCO)C(=O)c3ccccc3C2=O)cc1	DT40 TDP1 no CPT 15µM, TDP1 cell CPT 12µM
Cc1ccc(NC(=O)CSc2ncnc3ccccc23)cc1S(=O)(=O)N1CCCCC1	DT40 TDP1 no CPT inconclusive, Gal4-VP16 FLuc inconclusive, IL-1B inflam inh -95.5, RORgamma inh inconclusive, TDP1 cell CPT 25.9µM
Cc1ccc2oc(C(=O)NCC(c3ccco3)N3CCCC3)c(C)c2c1 (stereo not drawn)	DT40 TDP1 no CPT inconclusive, TDP1 cell CPT 29µM
Cc1ccc(SCc2nnc(NC(=O)c3ccccc3)s2)cc1	none
Cc1nc(SCC(=O)Nc2cc(C)on2)c2c(=O)n(C)c(=O)n(C)c2n1	none
